# Experimental data as given in PubChem BioAssay (EPA / NIEHS).
# Results filed as inconclusive are left out. Activity calls are given as the source filed them. Rule for the calls: active = hit-call score of the fitted dose curve at least 0.9, where 1 is the maximum; inconclusive = response in the unintended direction; inactive = score below 0.9.
# Assay: Tanguay_ZF_120hpf_PIG_legacy: (Legacy) Oregon State University Tanguay Lab 120 Hour Post-fertilization zebrafish Assay for Pigmentation Malformation (AID 2283650);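 note: dechorionated Tropical 5D zebrafish embryos exposed singly from 6 to 120 hpf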
# Experimental: Tanguay_ZF_120hpf_legacy is a whole embryo, multiplexed endpoint assay using zebrafish larvae exposed for 120 hours post fertilization on a 96-well plate.Tanguay_ZF_120hpf_PIG_legacy is one of one assay component(s) measured or calculated from the Tanguay_ZF_120hpf_legacy assay. It is designed to make measurements of zebrafish development as detected with brightfield microscopy of developing zebrafish embryos.Data from the assay component Tanguay_ZF_120hpf_PIG_legacy was analyzed into 1 assay endpoints. This assay endpoint, Tanguay_ZF_120hpf_PIG_legacy, was analyzed in the positive analysis fitting direction relative to DMSO as the negative control and baseline of activity. Using a type of morphology reporter, gain-of-signal activity can be used to understand changes in developmentals as they relate to the whole embryo. To generalize the intended target to other relatable targets, this assay endpoint is annotated to the zebrafish development intended target family, where the subfamily is embryonic pigmentation.
# Zebrafish husbandry: Tropical 5D wild-type adult zebrafish were housed in at an approximate density of 1000 per 100 gallon tank at the Sinnhuber Aquatic Research Laboratory, Oregon State University, Corvallis, OR. Each tank was kept at standard laboratory conditions of 28C on a 14-h light/10-h dark photoperiod in fish water consisting of reverse osmosis water supplemented with a commercially available salt (Instant Ocean). Spawning funnels were placed into the tanks the night prior, and embryos were collected and staged. To increase bioavailability, the chorion was enzymatically removed using pronase (63.6mg/ml, >/= 3.5U/mg, Sigma-Aldrich: P5147) at 4 hours post fertilization (hpf) using a custom automated dechorionator.Chemical exposures: Six hpf dechorionated embryos were placed 1 embryo per well in a 96-well plate prefilled with 90 ul of EM using automated embryo placement systems (AEPS). Ten microliters of each row of dilution plate 2 was added to 2 exposure plates. The final DMSO concentration used was 0.64% (vol/vol). Thirty-two embryos were also exposed to 5uM trimethyltin chloride (positive control). Plates were sealed to prevent evaporation and foil covered to reduce light exposure and kept in a 28C incubator. Embryos were statically exposed until 120 hpf. At 24 hpf, embryos were assessed for photomotor response using a custom photomotor response analysis tool (PRAT) and for developmental toxicity endpoints (MO24: mortality at 24 hpf, DP: developmental progression, SM: spontaneous movement, and NC: notochord distortion). At 120 hpf, locomotor activity was measured using Viewpoint Zebralab and assessed for 18 endpoints. Zebrafish acquisition and analysis program (ZAAP), a custom program designed to inventory, acquire, and manage zebrafish data, was used to collect developmental endpoints as either present or absent (i.e., binary responses were recorded). If mortality occurred for an embryo (at either 24 or 120 hpf), the non-mortality endpoints were not measured.
Structure (SMILES),outcome,AC50
C=CCc1ccc(O)c(OC)c1,inactive,
CCCCOC(=O)CCCCCCCCC(=O)OCCCC,inactive,
CC(C)(C)c1cc(O)c(C(C)(C)C)cc1O,inactive,
O=C(O)CCCCC(=O)O,inactive,
Cc1ccc2ncccc2c1,inactive,
Nc1ccc2c(c1)C(=O)c1ccccc1C2=O,inactive,
Nc1ccc(S(=O)(=O)c2ccc(N)cc2)cc1,inactive,
CC(C)c1ccc(C(=O)N=C(N)N)cc1S(C)(=O)=O,inactive,
Cc1nc(C)nc(N2C[C@@H](C)N(c3ccnc([C@@H](C)O)n3)[C@@H](C)C2)n1,inactive,
COCCOCCOC,inactive,
Cc1c(C(=O)O)c(O)cc2c1C(=O)c1c(O)c([C@@H]3O[C@H](CO)[C@@H](O)[C@H](O)[C@H]3O)c(O)c(O)c1C2=O,inactive,
CCCCc1ccc2c(n1)[C@@H](c1ccc(OC)cc1C[C@H](C)C(=O)O)[C@H](C(=O)O)[C@H]2c1ccc2c(c1)OCO2,inactive,
Oc1ccc2ccccc2c1N=Nc1ccccc1,inactive,
CCCCCCCCCCC,inactive,
NS(=O)(=O)c1cc2c(cc1Cl)NCNS2(=O)=O,inactive,
CCCCCC(=O)O,inactive,
Cc1cccc(C)c1O,inactive,
Oc1ccc2c(c1)OC[C@@H](N1CCC(O)(c3ccc(F)cc3)CC1)[C@H]2O,inactive,
CCc1c(C(=O)NN2CCCCC2)nn(-c2ccc(Cl)cc2Cl)c1-c1ccc(Br)cc1,inactive,
COc1ccc2c(c1)c(CC(=O)O)c(C)n2C(=O)c1ccc(Cl)cc1,inactive,

Structure (SMILES),outcome,AC50
CCCCCCC(=O)OCC,inactive,
CC(CO)OC(C)CO (stereo not given) (tested in a mixture with another compound),inactive,
O=c1[nH]cc(F)c(=O)[nH]1,inactive,
COc1cc(S(=O)(=O)O)c(C)cc1N=Nc1c(O)ccc2cc(S(=O)(=O)O)ccc12,inactive,
COc1ccc(S(=O)(=O)N2C(=O)[C@@](c3ccccc3OC)(N3C[C@H](O)C[C@H]3C(=O)N(C)C)c3cc(Cl)ccc32)c(OC)c1,inactive,
CCCCCCCCCCCCCO,inactive,
Cc1ccc(C(C)C)c(O)c1,inactive,
CN[C@H]1CC[C@@H](c2ccc(Cl)c(Cl)c2)c2ccc(S(N)(=O)=O)cc21,inactive,
Nc1nc(N)c2nc(CNc3ccc(C(=O)N[C@@H](CCC(=O)O)C(=O)O)cc3)cnc2n1,inactive,
CCCCCCCCCCCCCCCCCC(=O)O,inactive,
COc1ccc(C)cc1N,inactive,
Cc1ccccc1Cl,inactive,
O=C(N[C@@H](Cc1ccccc1)[C@@H](O)C(=O)N1C[C@@H](O)[C@@H](O)C1)c1cc2cc(Cl)ccc2[nH]1,inactive,
Cc1cc(=O)[nH]c(=S)[nH]1,inactive,
CNC(=O)[C@H]1O[C@@H](n2cnc3c(NCc4cc(Cl)ccc4OCc4cc(C)no4)ncnc32)[C@H](O)[C@@H]1N,inactive,
Cc1cc(NC(=O)C(=O)O)cc(C)c1Oc1ccc(O)c2c1CCC2,,3.39 nM (active)
CNCc1cc(F)ccc1Oc1ccc(Cl)c(Cl)c1,inactive,
CCOC(=O)C(C)(C)Oc1ccc(Cl)cc1,inactive,
COC(=O)c1ccc(O)cc1,inactive,
Cc1cccc([N+](=O)[O-])c1C,inactive,
